“And” between values parts separate entries of the source, which are not always exact repeats. Equal values may be shown once. Records with an inconclusive call do not appear. The source made the active and inactive calls. Cut-off read from the data, not from the text of the source, unless noted: active = inhibition above about 80%; inactive = the rest.
Assays:
[1] = viability loss in pontine glioma line – cell-based, SU-DIPG-XIII, MIPE4.0, CellTiter-Glo, qHTS, dose response (AID 1347061; cut-off not given, nearly all actives have AC50 up to about 37 µM;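 note: cells exposed to compound for 48 hours before readout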); details: CellTiter-Glo ATP luminescence
[2] = viability loss in pontine glioma line – cell-based, JHH-DIPG-1, MIPE4.0, CellTiter-Glo, qHTS, dose response (AID 1347062; cut-off not given, nearly all actives have AC50 up to about 27 µM;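 for AC50: cells exposed to compound for two days before readout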); details: JHH-DIPG-1 viability, CellTiter-Glo ATP luminescence
[3] = viability loss in pontine glioma line – cell-based, SU-DIPG-IV, MIPE4.0, CellTiter-Glo, qHTS, dose response (AID 1347063; cut-off not given, nearly all actives have AC50 up to about 30 µM;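 note: compound exposure lasted 48 hours before the viability readout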); details: CellTiter-Glo ATP luminescence
[4] = viability loss in pontine glioma line – cell-based, SU-DIPG-XIII, MIPE5.0, CellTiter-Glo, qHTS, dose response (AID 1347064; cut-off not given, nearly all actives have AC50 up to about 23 µM;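 note: cells exposed to compound for 48 hours before the viability read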); details: CellTiter-Glo ATP luminescence
[5] = viability loss in pontine glioma line – cell-based, SU-DIPG-XXV, MIPE5.0, CellTiter-Glo, qHTS, dose response (AID 1347065; cut-off not given, nearly all actives have AC50 up to about 26 µM;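 note: cells exposed to compound for 48 hours before ATP readout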); details: CellTiter-Glo ATP luminescence
[6] = growth inhibition of DIPG cells – cell-based, MIPE4.0 library, CellTiter-Glo luminescence, qHTS (AID 1347066; cut-off not given, nearly all actives have AC50 up to about 30 µM;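 note: cells exposed to compound for 48 hours before readout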); details: SU-DIPG-VI viability, CellTiter-Glo ATP luminescence
[7] = JHH-DIPG-1 glioma cell viability, MIPE5.0 library, CellTiter-Glo luminescence, qHTS (AID 1347067; cut-off not given, nearly all actives have AC50 up to about 26 µM;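 note: cells exposed to compound for 48 hours before readout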); details: JHH-DIPG-1 glioma viability, CellTiter-Glo ATP luminescence
[8] = growth inhibition of DIPG cells – cell-based, MIPE5.0 library, qHTS (AID 1347068; cut-off not given, nearly all actives have IC50 up to about 30 µM;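 note: cells exposed to compound for 48 hours before viability readout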); details: SU-DIPG-XXV viability
[9] = viability loss with induced miR-34 in A549 – imaging, A549 dox-inducible miR-34, nuclei and caspase counts, primary screen (AID 1347080;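 active = compounds whose cell count with miR-34 switched on is under 0.7 times the count with it off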); details: A549 miR-34 inducible, Hoechst nuclei count, 48 h
[10] = compounds altering HSF1 focus formation in cells – imaging, Selleck Cancer Library (AID 1347162; in the data active = plate-normalised HSF1 focus index below about 0.46); details: human cells, HSF1 nuclear foci imaging, at 10 µM; SSMD: measured here: HSF1 foci SSMD mean; cell count: measured here: cell number; plate-normalised HSF1 focus index: stronger effect = lower value
[11] = MELAS cybrid and Rieske KO viability enhancers – cell-based, MELAS cybrids, Rieske KO mouse fibroblasts, CellTiter-Glo, primary screen (AID 1508586;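 active = mean z-score across replicates of 1.96 or higher in either the MELAS or the Rieske mutant cell line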;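 note: z relative to plate mean and SD of compound and empty wells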); details: low glucose
[12] = growth inhibition, single agent or in combination, cell-based, chromothripsis tumors, cisplatin or BGB combos (AID 1671449); details: LFS_MB_P medulloblastoma cells;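 note: cells exposed for 96 hours; 0% = vehicle DMSO and 100% = killing by high DMSO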
[13] = growth inhibition, single agent and combos, cell-based, chromothripsis tumors, cisplatin or BGB combos (AID 1671450); details: HDN33 neuroblastoma cells, stronger effect = higher value;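 note: cells exposed to compound for four days; 0% = vehicle DMSO and 100% = cell killing by high DMSO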
[14] = growth inhibition, single agents and combos, ICB984, cell-based, cisplatin or BGB combos, synergistic combos for chromothripsis tumors (AID 1671451; call rule not given here;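 note: cells exposed for 96 hours before readout; 0% = vehicle DMSO and 100% = killing by high DMSO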); details: ICB984 medulloblastoma cells, drug combinations, stronger effect = higher value
[15] = growth inhibition, single agents and combos, LFS_MB_1R, cell-based, cisplatin or BGB combos, synergistic combos for chromothripsis tumors (AID 1671452); details: LFS_MB_1R medulloblastoma cells, stronger effect = higher value;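 note: cells exposed for 96 hours before readout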
[16] = growth inhibition, single agents and combos, HTB85, cell-based, BGB or cisplatin IC20 combos, synergistic combos for chromothripsis tumors (AID 1671453); details: HTB85 osteosarcoma cells, drug combinations, stronger effect = higher value;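 note: cells exposed for 96 hours before readout; 0% = vehicle DMSO and 100% = high DMSO killing control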
[17] = growth inhibition, single agents and combos, CRL2098, cell-based, BGB or cisplatin IC20 combos, synergistic combos for chromothripsis tumors (AID 1671454); details: CRL2098 osteosarcoma cells, drug combinations, stronger effect = higher value;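 note: cells exposed for 96 h before readout; 0% = vehicle DMSO and 100% = killing by high DMSO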
[18] = growth inhibition, single agents and combos, HD-MB03, cell-based, BGB or cisplatin IC20 combos, synergistic combos for chromothripsis tumors (AID 1671455; in the data active = inhibition above about 83%;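 note: 0% = vehicle DMSO and 100% = high DMSO as cytotoxic control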); details: HD-MB03 medulloblastoma cells, stronger effect = higher value
[19] = growth inhibition, single agents and combos, UWB1.289, cell-based, BGB or cisplatin combos, synergistic combos for chromothripsis tumors (AID 1671456); details: UWB1.289 ovarian carcinoma cells, stronger effect = higher value;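 note: cells exposed to compound for four days; 0% = vehicle DMSO and 100% = killing by high DMSO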
[20] = growth inhibition, single agents and combos, LFS_MB_2R, cell-based, cisplatin combos, synergistic combos for chromothripsis tumors (AID 1671457); details: LFS_MB_2R medulloblastoma cells, stronger effect = higher value;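 note: cells exposed to compound for four days before readout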
[21] = growth inhibition, MDA-MB-436, cell-based, BGB or cisplatin combos, synergistic combos for chromothripsis tumors (AID 1671458; call rule not given here;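 note: cells exposed for 96 hours; 0% = vehicle DMSO and 100% = killing by high DMSO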); details: MDA-MB-436 breast carcinoma growth inhibition, drug combinations, stronger effect = higher value
[22] = UWB1.289_BRCA1 ovarian cancer growth, cell-based, BGB or cisplatin combinations (AID 1671459); details: UWB1.289 BRCA1 ovarian carcinoma, drug combinations, stronger effect = higher value
[23] = drug combination toxicity in non-malignant astrocytes – cell-based, BGB or cisplatin IC20 combos, cytotoxicity control for chromothriptic childhood tumor combination screen (AID 1671460); details: Human astrocytes, viability inhibition, drug combinations, at 0.5 µM, stronger effect = higher value;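 note: cells exposed to compounds for 96 hours before viability readout; 0% = vehicle and 100% = killing control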
[24] = BT084 cell growth, single and combined drugs, ICGC_MB145, cisplatin and BGB IC40 combos (AID 1671461); details: BT084 medulloblastoma cells, drug combinations, stronger effect = higher value;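 note: cells exposed to drugs for 96 hours; 0% = vehicle DMSO and 100% = high DMSO full killing control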
[25] = RCMB18 cell growth, single agent and combined, cisplatin and BGB IC40 combos (AID 1671462); details: RCMB18 medulloblastoma cells, stronger effect = higher value;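 note: cells exposed to compound for four days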
[26] = CRL1545 cell growth, single agent and combined, cisplatin and BGB IC20 combos (AID 1671464); details: CRL1545 osteosarcoma cells, stronger effect = higher value;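 note: cells exposed to compound for 96 hours before readout; 0% = vehicle DMSO and 100% = high DMSO killing control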
[27] = measured here: combination with BGB IC40, at 0.05 µM
[28] = measured here: with BGB IC20 combination, at 0.5 µM
[29] = measured here: with cisplatin IC20 combination, at 0.5 µM
[30] = measured here: combination with cisplatin, at 0.5 µM
[31] = measured here: combination with cisplatin, at 5 µM

Compound: Nc1ccccc1NC(=O)c1ccc(CNC(=O)OCc2cccnc2)cc1
- AC50 [1]: 14.8 µM (active)
- AC50 [2]: 4.69 µM (active)
- AC50 [3]: 1.32 µM (active)
- AC50 [4]: 3.32 µM (active)
- AC50 [5]: 2.35 µM (active)
- AC50 [6]: 3.72 µM (active)
- AC50 [7]: 2.95 µM (active)
- IC50 [8]: 5.25 µM (active)
- fold change ([9]; stronger effect = lower value, cell number ratio, induced over uninduced): 0.935 (inactive) and 1.04 (inactive)
- fold change ([9]; measured here: relative caspase fold change +Dox/-Dox): 1.69 and 0.81
- cell count ([9]; measured here: total cells with miR-34 induction, stronger effect = lower value): 3300 and 2250
- cell count ([9]; measured here: total cells without miR-34 induction): 3530 and 2180
- SSMD [10]: 2.19
- cell count [10]: 6960
- plate-normalised HSF1 focus index [10]: 1.11 (inactive)
- z-score ([11]; MELAS cybrid survival, CellTiter-Glo 48 h, stronger effect = higher value): -0.681 (inactive)
- z-score ([11]; Rieske KO mouse fibroblast survival, CellTiter-Glo 72 h): -1.12
- inhibition ([12]; at 0.5 µM, stronger effect = higher value): 20.5% (inactive) and 31.3% (inactive)
- inhibition ([12]; measured here: combination with BGB IC20, at 0.005 µM): 9.17% and -14%
- inhibition ([12]; measured here: combination with BGB IC40, at 0.005 µM): -20.6% and -27.1%
- inhibition [12, 27]: -4.42% and -24.6%
- inhibition ([12]; measured here: combination with cisplatin, at 0.5 µM, stronger effect = higher value): 46.4% and 85.2%
- inhibition ([12]; measured here: combination with cisplatin, at 5 µM, stronger effect = higher value): 118% and 115%
- inhibition ([13]; BGB combo, at 5 µM): 97.1% and 92.4%
- inhibition ([13]; at 0.5 µM): 44% (inactive) and 41% (inactive)
- inhibition ([13]; cisplatin combo, at 5 µM): 99.7% and 97%
- inhibition [13, 28]: 39.9% and 34.6%
- inhibition [13, 29]: 48.7% and 57.6%
- inhibition ([13]; single agent, at 5 µM): 99.3% and 93.9%
- inhibition ([14]; BGB IC20 combo, at 0.005 µM): 36.5% and 11%
- inhibition ([14]; BGB IC40 combo, at 0.005 µM): 24.4% and 20.7%
- inhibition ([14]; BGB IC40 combo, at 0.05 µM): 97.8% and 93%
- inhibition ([14]; at 0.5 µM): -31.6% (inactive) and -19.6% (inactive)
- inhibition ([14]; cisplatin combo, at 0.05 µM): 97.7% and 92.8%
- inhibition ([14]; cisplatin combo, at 0.5 µM): -49.4% and -14.7%
- inhibition ([14]; cisplatin combo, at 5 µM): 10.2% and -21.6%
- inhibition ([14]; measured here: 5 uM single agent, at 5 µM): 20% and -23%
- inhibition ([15]; at 0.5 µM): 61% (inactive) and 41.3% (inactive)
- inhibition [15, 27]: -9.37% and -18.3%
- inhibition [15, 30]: 79.3% and 71.8%
- inhibition [15, 31]: 96.9% and 96.1%
- inhibition ([16]; at 0.5 µM): 57.3% (inactive) and 32.6% (inactive)
- inhibition ([16]; measured here: with BGB IC20, at 0.5 µM): 48% and 25.2%
- inhibition ([16]; measured here: with BGB IC20, at 5 µM): 97.7% and 98.3%
- inhibition ([16]; measured here: with cisplatin IC20, at 0.5 µM): 80.3% and 42.5%
- inhibition ([16]; measured here: with cisplatin IC20, at 5 µM): 99.8% and 98.9%
- inhibition ([16]; single agent, at 5 µM): 99.3% and 97.6%
- inhibition ([17]; at 0.5 µM): 0.19% (inactive) and -6.59% (inactive)
- inhibition ([17]; measured here: combination with BGB at IC20, at 0.5 µM): -0.645% and -36.5%
- inhibition ([17]; measured here: combination with cisplatin at IC20, at 0.5 µM): 30.1% and 43.8%
- inhibition ([18]; at 0.5 µM): 42.6% (inactive) and 20.9% (inactive)
- inhibition ([18]; measured here: combo with BGB at IC20, at 0.5 µM): 34.7% and 26.6%
- inhibition ([18]; measured here: combo with cisplatin at IC20, at 0.5 µM): 87.6% and 25.8%
- inhibition ([19]; at 0.5 µM): 18.2% (inactive) and 10.7% (inactive)
- inhibition ([19]; measured here: inhibition with BGB combination, at 0.05 µM): 0.005% and -12.1%
- inhibition ([19]; measured here: inhibition with cisplatin combination, at 0.05 µM): -11.8% and 3.27%
- inhibition ([20]; at 0.5 µM): 39.2% (inactive) and 22.4% (inactive)
- inhibition [20, 30]: 66.8% and 38.1%
- inhibition [20, 31]: 99.8% and 92.3%
- inhibition ([21]; at 0.5 µM): 18.4% (inactive) and 2.92% (inactive)
- inhibition ([21]; measured here: BGB combination, at 0.5 µM): 16.3% and -2.7%
- inhibition ([21]; measured here: BGB combination, at 5 µM): 55.1% and 44.4%
- inhibition ([21]; measured here: cisplatin combination, at 0.5 µM): 15.5% and -5.2%
- inhibition ([21]; measured here: cisplatin combination, at 5 µM): 49.1% and 36.5%
- inhibition ([22]; BGB combination, concentration series, at 5 µM): 98.1% and 86.1%
- inhibition ([22]; at 0.5 µM): 28.5% (inactive) and 10.5% (inactive)
- inhibition ([22]; cisplatin combination, concentration series, at 5 µM): 104% and 98.8%
- inhibition [23]: 5.28% (inactive) and 8.78% (inactive)
- inhibition ([23]; measured here: combo with BGB IC20): 3.25% and 5.25%
- inhibition ([23]; measured here: combo with cisplatin IC20): 2.55% and 12.8%
- inhibition ([24]; at 0.5 µM): 46.5% (inactive) and 28.3% (inactive)
- inhibition ([24]; cisplatin combination, at 0.5 µM): 67% and 52.4%
- inhibition ([24]; cisplatin combination, at 5 µM): 97.3% and 96.5%
- inhibition ([24]; measured here: BGB IC40 combination 0.05 uM, at 0.05 µM): 51.3% and 7.15%
- inhibition ([24]; single agent, at 5 µM): 87.5% and 72.2%
- inhibition ([25]; at 0.5 µM): 49.1% (inactive) and 37.1% (inactive)
- inhibition ([25]; cisplatin combo, at 5 µM): 94.3% and 95%
- inhibition ([25]; measured here: BGB IC40 combination, at 0.05 µM): 11.6% and 4.4%
- inhibition [25, 30]: 71.2% and 58%
- inhibition ([25]; single agent, at 5 µM): 95.5% and 86.6%
- inhibition ([26]; at 0.5 µM): 74.5% (inactive) and 39.4% (inactive)
- inhibition [26, 28]: 71.4% and 25.4%
- inhibition [26, 29]: 76.1% and 45.2%
- inhibition ([26]; single agent, at 0.05 µM): 28.6% and -12.8%
- inhibition ([26]; single agent, at 5 µM): 73.7% and 44.8%

Compound: Cc1cc(OCCCc2c(C(=O)O)n(Cc3cccnc3)c3c(-c4c(COc5ccc(N6CCN([S+](C)(=O)[O-])CC6)cc5)nn(C)c4C)cccc23)cc(C)c1Cl
- outcome [1]: inactive
- outcome [2]: inactive
- AC50 [3]: 20.9 µM (active)

Compound: C[C@@H]1CCO[C@H]2Cn3cc(C(=O)NCc4ccc(F)cc4F)c(=O)c(O)c3C(=O)N12
- outcome [1]: inactive
- outcome [2]: inactive

Compound: O=C(NCc1ccncc1)C12C[C@H]3C[C@@H](C1)CC(c1ccc(Cl)cc1)(C3)C2
- AC50 [1]: 14.8 µM (active)

Reference: PubChem BioAssay
